According to PubChem BioAssay:

assay: FRG1 promoter luciferase signal modulators, primary screen, FRG1 inhibition for FSHD, cell-based, C2C12 myotubes, firefly/Renilla luciferase, luminescence (AID 1084); settings: higher = more signal, called active from +8 up or from −8 down

z-score, inactive:
COC(=O)C(CC#Cc1ccc2c(c1)[C@]1(C(=O)N2)[C@H](C(=O)N2CCN(c3ncccn3)CC2)[C@H]2C(=O)O[C@H](c3ccccc3)[C@H](c3ccccc3)N2[C@@H]1c1ccc(OCCO)cc1)C(=O)OC 1.97, COCCOC(=O)N1C(=O)[C@@]2(c3cc(C#CC4=CCCCC4)ccc31)[C@H](c1ccccc1OCCO)N1[C@H](c3ccccc3)[C@H](c3ccccc3)OC(=O)[C@H]1[C@@H]2C(=O)N1CCCCCCC1 -0.639, CCOC(=O)C[C@H]1[C@H](OC(=O)c2ccc(C(=O)c3ccccc3)cc2)[C@@H](NC(=O)Cc2ccc(OC)cc2)c2cc(OCCCO)ccc2N1C(=O)c1ccccc1 -0.587, C=CC[C@@]1(C(=O)N2CCOCC2)N=C(c2ccc(OCCCO)cc2)O[C@@H]1c1ccccc1CN=[N+]=[N-] -1.21, NC(=O)NCC#Cc1ccc2c(c1)[C@]1(C(=O)N2)[C@H](C(=O)NC[C@H](O)c2ccccc2)[C@H]2C(=O)O[C@H](c3ccccc3)[C@H](c3ccccc3)N2[C@@H]1c1ccc(OCCO)cc1 1.71, C=C(COC)/C(=C/C[C@H](OC(=O)c1ccncc1)c1ccccc1OCCO)c1cnc2ccccc2c1 1.01, [N-]=[N+]=Nc1ccccc1C[C@]1(C(N)=O)N=C(c2ccc(OCCCO)cc2)O[C@H]1c1ccccc1N=[N+]=[N-] -1.08, CN1C(=O)C2C=CC(C(O)c3ccccn3)N(N(c3ccccc3)c3ccccc3)C2C1=O (configuration not stated) 0.164, NCCCCCCNC(=O)[C@@H]1C[C@@H]2C(=O)N[C@@H](CCCCN)C(=O)N2[C@@H]1c1cccc(OCCO)c1 3.25, O=C1N(Cc2ccccc2)c2ccccc2[C@@H]2OC(c3ccc(OCCCO)cc3)=N[C@]12Cc1ccccc1 -2.82, CCCCCCCCCCC(O)C1C=CC2C(=O)N(C)C(=O)C2N1NC(=O)OC(C)(C)C (configuration not stated) -0.218, OCCCC1=CC(c2ccc(CN3CCCC3)cc2)N(Cc2sc3ccccc3c2Cl)CC1 (configuration not stated) -0.475, [N-]=[N+]=Nc1ccccc1[C@@H]1OC(c2ccc(OCCCO)cc2)=N[C@]1(Cc1ccccc1)C(=O)NCC(O)CO (some centres not stated) -0.992, C=CCC(OC(C)=O)[C@@H]1[C@@H](N(Cc2cc3ccccc3o2)C(=O)c2ccc(-c3ccccc3)cc2)c2cc(OCCCO)ccc2N1C(=O)c1ccc2ccccc2c1 (some centres not stated) -3.52, Cc1cc(C)c(C(O)C2C=CC3C(=O)N(c4ccccc4)C(=O)C3N2Nc2ccc(C(C)C)cc2)c(C)c1 (configuration not stated) 1.44, COc1cc(OC)c(C(O)C2C=CC3C(=O)N(c4ccccc4)C(=O)C3N2Nc2ccccc2)cc1Br (configuration not stated) 0.203, CO[C@H]1O[C@H](CO)[C@@H](OC(=O)Nc2ccccc2-c2ccccc2)[C@H](OC(=O)Nc2ccc3c(c2)OCO3)[C@H]1OC(=O)Nc1ccc2c(c1)OCO2 4.93, CC1CC/C=C\[C@H]2OC34C=CCN(c5ccc(Cl)cc5)C(=O)[C@H]3N(CCCCCO)C(=O)[C@]4(C)C2C(=O)O1 (some centres not stated) 0.581, CC(C)N1C(=O)c2ccccc2[C@@H](C(=O)NC2CC2)[C@@H]1c1ccc(CO)cc1 0.216, COCCCNC(=O)[C@@]1(Cc2ccccc2CN=[N+]=[N-])N=C(c2ccc(OCCCO)cc2)O[C@H]1c1ccccc1 -2.01, COc1ccc([Si](C)(C)[C@@H]2[C@@H](CCO)O[C@]3(C(=O)N(Cc4ccc(N5CCCCC5=O)cc4)c4ccccc43)[C@H]2C)cc1 -4.78, C=C(/C(=C/C[C@@H](OC(C)=O)c1cccc(OCCO)c1)c1cc(C(=O)OC)ccc1OC)C(C)C 0.608, C=C(COC)C(=O)CC[C@@H](OC(=O)c1cccnc1)c1ccc(OCCO)cc1 -1.32, CN(C)c1ccc(C(O)C2C=CC3C(=O)N(c4ccccc4)C(=O)C3N2Nc2ccc([N+](=O)[O-])cc2)cc1 (configuration not stated) 0.975, C=C[C@@H](COC(C)=O)N(C(=O)OC(C)(C)C)S(=O)(=O)c1ccc(Br)cc1 -3.97, CCCC[C@@H](O)C1=C(COc2ccccc2)C[C@H]2C(=O)N(C)C(=O)[C@H]2[C@H]1CO -1.64, COC(=O)c1ccc([C@H](NC(=O)c2ccco2)[C@]2(C)C[C@H]2C2CCCCC2)cc1 -0.622
